A word on the Inhibition: it is how much of the control response was suppressed. Read a high Inhibition as strong suppression.

The values that follow come from ChEMBL document CHEMBL1157539, “Thousands of chemical starting points for antimalarial lead identification” (Nature, 2010).

Assay type in all cases: functional
For assay [1], the system named is Plasmodium falciparum. The assay is described as follows: GSK_TCMDC: Inhibition of Plasmodium falciparum 3D7 in whole red blood cells, using parasite LDH activity as an index of growth. Test compounds present at 2uM.
The subject of assay [2] is Plasmodium falciparum. The assay is described as follows: GSK_TCMDC: Inhibition of Plasmodium falciparum Dd2 in whole red blood cells, using parasite LDH activity as an index of growth. Test compounds present at 2uM.
Another assay relates to HepG2. The assay is described as follows: GSK_TCMDC: Percent inhibition of human HepG2 cell line. Test compounds present at 10uM.

For the molecule `COc1c(C2CCN(CCCCNC(=O)c3ccc(-c4ccc(C#N)cc4)nc3)CC2)ccc2c1CCCC2`, the Inhibition in the assay on Plasmodium falciparum [1] was determined as 95%; with Plasmodium falciparum [2] it was 67%; in the assay on HepG2, 54%.

In the case of `COc1ccc(-c2cccc(NC(=O)c3cccc(C#N)c3)c2)cc1CN1CCC(O)CC1.O=C(O)C(F)(F)F`, the Inhibition is reported as 97% with Plasmodium falciparum [1], 13% in the assay with Plasmodium falciparum [2] and 30% with HepG2.

For the molecule `C=C(C)Cn1cc(C2CCN(CCCCNC(=O)c3sc(-c4ccc(Cl)cc4Cl)nc3CO)CC2)c2ccccc21`, the Inhibition with Plasmodium falciparum [1] is 82%; in the assay on Plasmodium falciparum [2], 19%; in the assay on HepG2 it was 22%.

Regarding `O=C(/C=C/c1ccc(Cl)c(Cl)c1)NCCCCCN1CCC(NC(=O)Nc2ccc(C(F)(F)F)cc2)C1` (stereo not drawn), the Inhibition with Plasmodium falciparum [1] is 100%; in the assay on Plasmodium falciparum [2], 6%; in the assay with HepG2, 11%.

As to `CC(C)(CNC(=O)C1CCN(Cc2ccoc2)CC1)c1nc(-c2ccc(Cl)c(O)c2)c(-c2ccncc2)[nH]1.Cl`, the Inhibition in the assay on Plasmodium falciparum [1] worked out at 93%; in the assay with Plasmodium falciparum [2] it was 66%; in the assay with HepG2, 0%.

For `O=C(NCCc1ccc(F)cc1)c1ccc(N2CCN(c3ccncc3)CC2)nc1.O=C(O)C(F)(F)F`, the Inhibition with Plasmodium falciparum [1] was found to be 88%; in the assay on Plasmodium falciparum [2] it was 3%; in the assay with HepG2, 1%.

Take `Cc1ccccc1C1CCN(C2CCC(NC(=O)c3cc(-c4ccc(Cl)cc4)cs3)CC2)CC1` (stereo not drawn): the Inhibition in the assay with Plasmodium falciparum [1] is listed as 100%; in the assay on Plasmodium falciparum [2], 100%; in the assay on HepG2, 99%.

Take `CC(C)c1ccc(CN2CCC(CNC(=O)c3cc(-c4cccc(F)c4)cs3)C2)cc1.O=C(O)C(F)(F)F` (stereo not drawn): the values for the Inhibition in the assay on Plasmodium falciparum [1], in the assay with Plasmodium falciparum [2] and in the assay with HepG2 were 100%, 46% and 59%, respectively.

Regarding `CCOc1cc(C(=O)NCCc2ccc(Cl)c(Cl)c2)ccc1-c1nc2cc(Cl)ccc2[nH]1`, the results for the Inhibition in the assay on Plasmodium falciparum [1], with Plasmodium falciparum [2] and with HepG2 were 100%, 47% and 9%, respectively.

Consider `O=C(Nc1ccc(N2CCN(c3ncccc3C(F)(F)F)CC2)nc1)c1cccs1`, for which the Inhibition with Plasmodium falciparum [1] was 83%; in the assay with Plasmodium falciparum [2] it was 40%; in the assay with HepG2 it was 7%.

Regarding `Cc1csc(-c2nc(NCCc3c(C)noc3C)ncc2-c2ccsc2)n1`, the Inhibition turned out to be 90% with Plasmodium falciparum [1], 82% in the assay on Plasmodium falciparum [2] and 6% in the assay on HepG2.

For the molecule `COc1ccc(-c2ccc(NC(=O)c3cccc(C#N)c3)cc2)cc1CN1CCCN(C)CC1.O=C(O)C(F)(F)F`, the Inhibition was found to be 100% in the assay with Plasmodium falciparum [1], 70% in the assay with Plasmodium falciparum [2] and 26% in the assay on HepG2.

Regarding `CCc1cc2c(N)nc(N)nc2nc1-c1ccccc1`, the figures for the Inhibition in the assay with Plasmodium falciparum [1], in the assay on Plasmodium falciparum [2] and in the assay on HepG2 were 91%, 0% and 18%, respectively.

For `Cc1cc2ncn(-c3ccnc(N4CCN(CCCN5CCCC5)CC4)n3)c2cc1C.O=C(O)C(F)(F)F`, the figures for the Inhibition with Plasmodium falciparum [1], with Plasmodium falciparum [2] and in the assay with HepG2 were 100%, 49% and 24%, respectively.

Turning to `CC1Cc2ccccc2N1CC(=O)Nc1cc(C(F)(F)F)ccc1-n1cncn1` (stereo not drawn), the Inhibition in the assay with Plasmodium falciparum [1] was 97%; in the assay on Plasmodium falciparum [2], 97%; with HepG2, 17%.

For the molecule `O=C(O)C(F)(F)F.OCC1CCN(Cc2ccc(-c3ccc(-c4nc5ccccc5[nH]4)cc3)cc2)CC1`, the values for the Inhibition in the assay with Plasmodium falciparum [1], with Plasmodium falciparum [2] and in the assay with HepG2 were 100%, 84% and 37%, respectively.

Turning to `CCOC(=O)c1ccc(N2CCN(c3cc(Cl)ccc3C)CC2)c(NC(=O)Nc2ccc(Cl)c(Cl)c2)c1`, the Inhibition in the assay on Plasmodium falciparum [1] came out at 99%; with Plasmodium falciparum [2], 99%; with HepG2, 10%.

Consider `CCCN(CCC)C(=O)c1cc(C(=O)N[C@@H](Cc2ccccc2)[C@H](O)CNCc2cccc(OC)c2)cc(N2CCCCS2(=O)=O)c1`, for which the Inhibition is 97% in the assay with Plasmodium falciparum [1], 99% in the assay with Plasmodium falciparum [2] and 0% in the assay on HepG2.

Regarding `CN(C)c1ccc(CN2CCC(NC(=O)c3ccc(-c4ccccc4F)s3)CC2)cc1.O=C(O)C(F)(F)F`, the Inhibition in the assay on Plasmodium falciparum [1] was determined as 86%; with Plasmodium falciparum [2], 27%; in the assay on HepG2, 41%.

On to `COc1ccc(-c2cnc3ccc(N4CCCC4)nn23)cc1OC.O=CO`, for which the Inhibition in the assay with Plasmodium falciparum [1] was 98%; in the assay on Plasmodium falciparum [2] it was 98%; with HepG2, 40%.

`CC(C)c1ccc(CN2CCCCC(NC(=O)c3cc(-c4ccccc4F)cs3)C2)cc1.O=C(O)C(F)(F)F` (stereo not drawn): the figures for the Inhibition with Plasmodium falciparum [1], with Plasmodium falciparum [2] and in the assay with HepG2 were 99%, 84% and 18%, respectively.

Regarding `Cl.N=C(N)c1ccc(-c2cc3ccc(C(=N)N)cc3[nH]2)cc1`, the Inhibition stood at 99% in the assay with Plasmodium falciparum [1], 99% with Plasmodium falciparum [2] and 18% with HepG2.

With `CCCCCCOc1ccccc1C(=O)NCCOc1ccc(Cl)cc1`, the results for the Inhibition in the assay on Plasmodium falciparum [1], with Plasmodium falciparum [2] and in the assay on HepG2 were 84%, 37% and 16%, respectively.

With `O=C(C=Cc1ccc(Cl)c(Cl)c1)NCCCCCN1CCC(CCCNC(=O)c2ccc3c(c2)OCO3)CC1`, the Inhibition in the assay with Plasmodium falciparum [1] is reported as 98%; in the assay on Plasmodium falciparum [2] it was 64%; in the assay on HepG2 it was 38%.

`Cc1cccc2nc(-c3ccc(-c4cccc(NC(=O)c5ccncc5)c4)cc3)[nH]c12`: the Inhibition was found to be 98% in the assay on Plasmodium falciparum [1], 8% with Plasmodium falciparum [2] and 46% in the assay with HepG2.

Turning to `COc1cc2c(cc1OCCN1CCC(N3CCCCC3)CC1)N(C(=O)/C=C/c1ccccc1OC(F)(F)F)CC2.Cl`, the Inhibition in the assay on Plasmodium falciparum [1] stood at 100%; with Plasmodium falciparum [2] it was 93%; in the assay with HepG2, 64%.

As to `S=C(NCCCCCN1CCC(c2c[nH]c3ccccc23)CC1)Nc1ccc(Cl)c(Cl)c1`, the Inhibition in the assay on Plasmodium falciparum [1] is 100%; with Plasmodium falciparum [2], 31%; in the assay with HepG2, 89%.

Take `COc1cc2[nH]c(-c3ccc(O)cc3)c(C)c(=O)c2c(OC)c1OC`: the Inhibition in the assay with Plasmodium falciparum [1] worked out at 100%; with Plasmodium falciparum [2], 94%; in the assay on HepG2, 1%.

With `O=[N+]([O-])c1ccc(/C=N/Nc2cc(-c3ccccc3)nc3ccccc23)o1`, the Inhibition with Plasmodium falciparum [1] stood at 93%; in the assay on Plasmodium falciparum [2], 49%; with HepG2, 48%.

With `O=S(=O)(NC1=NCCC1)c1cccc(Nc2nc(C(F)(F)F)nc3ccccc23)c1`, the Inhibition is on record as 83% with Plasmodium falciparum [1], 8% in the assay with Plasmodium falciparum [2] and 6% in the assay on HepG2.

As for `CNc1nc(Nc2ccccc2C)nc2ccccc12.Cl`, the Inhibition is given as 100% in the assay on Plasmodium falciparum [1], 81% in the assay with Plasmodium falciparum [2] and 17% in the assay on HepG2.
